# IL1B secr inh = inhibitors of inflammasome signaling (IL-1 beta secretion) | THP-1 LPS/ATP IL-1B secretion, AlphaLISA, 16 h; hits give low values | activity change, % at 57.5 µM | hit rate 4.7% among 360,000 | AID 743279; in the data active = activity change below about -50%; inconclusive = mostly about -30% to -49%
#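 THP-1 cells pretreated 1 hr with compounds (up to 57.5 uM final), then stimulated with LPS (250 ng/mL final) plus ATP (1.25 mM final); secreted IL-1B measured by AlphaLISA after 16 hr, decreased signal indicating inhibition.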
# TDP1 cell noCPT = qHTS for Inhibitors of human tyrosyl-DNA phosphodiesterase 1 (TDP1): qHTS in cells in absence of CPT. DT40 Tdp1-/- hTDP1 cells, no CPT, ATP luminescence, 48 h. Potency, µM (titrated, usually from 46.2 µM), most hits filed as inhibitors. hit rate 15% among 420,000. AID 686978, 2013; also: nearly all actives have a fitted effect of over 55% in size
#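 Compound effects on proliferation are scored in DT40 Tdp1-/-;hTDP1 cells in the absence of CPT. ATP levels (CellTiter-Glo luminescence) are recorded after a ≥48 hr, 37 °C incubation.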
# ELG1 repair inh = blocks ELG1-dependent DNA repair in HEK293T cells | HEK293T ELG1-luciferase reporter, luminescence, 16 h; DNA damage induced by 5-fluorouridine | Potency, µM (titrated, usually from 46.1 µM), actives largely listed as inhibitors | hit rate 2.3% among 330,000 | AID 504467; also: nearly all actives have a fitted effect of over 55% in size
#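 Step one: seed 2,000 cells per well. Step two: pin-transfer compound or DMSO alongside 5-fluorouridine. Step three: incubate 16 hr, 37 °C, 5% CO2. Step four: add ONE-Glo, wait 30 min, read luminescence.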
# Giardia kill = kills Giardia lamblia; Giardia lamblia trophozoite viability; activity change, % at 7.66 µM, hits read low; hit rate 0.15% among 340,000; AID 540267; in the data active = activity change below about -80%; inconclusive = between about -30% and that limit;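 also: parasites exposed to compound for two days anaerobically before the ATP read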
#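 Media and compound were dispensed first, then trophozoites at 100 cells/well; plates sat 48 hrs at 37 deg C without oxygen before ATP luminescence reagent was added and read after 15-30 min at room temperature.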
# DT40 TDP1 CPT = growth inhibition of DT40 Tdp1-/-;hTDP1 cells with camptothecin (screen for TDP1 inhibitors); chicken DT40 Tdp1-/-;hTDP1 cells + 20 nM CPT, ATP luminescence, 48 h; hit rate 12% among 420,000; Potency, µM (highest dose often 46.2 µM), most hits filed as inhibitors; also: nearly all actives have a fitted effect of over 55% in size
#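 Chicken DT40 Tdp1-/- cells complemented with human TDP1, 400 cells/well, exposed to compounds plus 20 nM camptothecin for at least 48 h at 37 C; viability read as ATP content by CellTiter-Glo luminescence.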
# TDP1 inh = blocks human tyrosyl-DNA phosphodiesterase 1; Q9NUW8; recombinant TDP1, AlphaScreen DNA substrate cleavage; Potency, µM (top dose mostly 130 µM), hits mostly inhibitors; hit rate 0.28% among 350,000; AID 485290; also: nearly all actives have a fitted effect of over 40% in size
# Target sequence (Q9NUW8 whole entry, looked up): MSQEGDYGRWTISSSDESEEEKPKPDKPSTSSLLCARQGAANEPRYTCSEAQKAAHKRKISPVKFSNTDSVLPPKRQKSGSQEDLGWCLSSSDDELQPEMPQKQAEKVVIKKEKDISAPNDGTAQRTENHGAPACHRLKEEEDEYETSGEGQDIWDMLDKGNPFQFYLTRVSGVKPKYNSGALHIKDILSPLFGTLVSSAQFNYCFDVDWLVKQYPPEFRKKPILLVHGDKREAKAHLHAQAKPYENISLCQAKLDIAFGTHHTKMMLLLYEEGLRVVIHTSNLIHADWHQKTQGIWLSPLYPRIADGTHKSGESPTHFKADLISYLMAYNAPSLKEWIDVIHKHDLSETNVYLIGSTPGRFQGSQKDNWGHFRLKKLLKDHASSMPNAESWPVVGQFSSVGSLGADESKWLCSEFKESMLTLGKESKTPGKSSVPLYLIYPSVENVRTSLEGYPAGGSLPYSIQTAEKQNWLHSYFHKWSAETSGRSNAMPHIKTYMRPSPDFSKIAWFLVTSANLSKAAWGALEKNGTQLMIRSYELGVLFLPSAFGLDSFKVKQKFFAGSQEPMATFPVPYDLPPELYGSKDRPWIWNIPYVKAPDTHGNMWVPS
#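 Steps: enzyme plus compound, 15 min RT; add biotin/phosphotyrosine-FITC oligonucleotide (15 nM final), react 5 min; add donor/acceptor beads (10 ug/ml final), 10 min; read AlphaScreen. Tdp1 at 1 nM final.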
# Hits are given with their value; – = inactive; ? = inconclusive; · = not tested or not shown; [ ] = remark or other dose. Hits are enriched below; roughly 19% of the tested compounds scored in any of these assays. Unless noted, calls follow the shape of the dose curve; as a rule, active = well fitted curve in the direction sought with a large enough effect; inconclusive = small, poorly fitted or top-dose-only effect, or another doubt; inactive = no such curve, though single readings can be large; an effect the other way counts as inactive or inconclusive.
SMILES,IL1B secr inh,TDP1 cell noCPT,ELG1 repair inh,Giardia kill,DT40 TDP1 CPT,TDP1 inh
O=C(Nc1cccc2cccnc12)c1csc(COCCO)n1,?,13µM,·,·,23µM,·
Cn1c(SCC(=O)NCc2ccc3c(c2)OCO3)nc2scc(-c3cccs3)c2c1=O,–,?,13µM,–,?,–
Cc1sc2ncnc(NCCc3ccc(S(N)(=O)=O)cc3)c2c1C,–,1.5µM,18µM,–,2.9µM,–
COc1ccc(CNC(=O)Cn2c(=O)n3nc(-c4ccc(OC)cc4)nc3c3ccccc32)cc1,·,–,·,·,–,–
O=C(Nc1nc(-c2ccccn2)cs1)c1ccco1,–,1.6µM,?,–,5.2µM,–
CCOc1ccccc1NC(=O)N1CCCC(c2nc(-c3ccc(C)o3)no2)C1 (stereo unspecified),–,?,–,–,?,–
CCOC(=O)Cc1csc(NC(=O)c2ccc3ccccc3n2)n1,–,18µM,–,–,?,–
COc1cccc(C2C(C(=O)Nc3ccccc3OC)=C(C)Nc3nc4ccccc4n32)c1 (stereo unspecified),·,15µM,·,·,?,–
O=C(CCS(=O)(=O)Cc1ccc(Cl)cc1)NCCCN1CCN(c2ccccc2F)CC1,?,?,?,–,11µM,–
Nc1nc(NCCN2CCOCC2)nc(NCc2ccccc2)c1[N+](=O)[O-],–,18.4µM,–,–,?,–
CCOC(=O)/C(O)=C(\C#N)c1nc2ccccc2[nH]1,–,–,–,–,–,–
COc1cccc(C(=O)NC(=S)Nc2ccccc2N2CCCC2)c1,–,?,–,–,23µM,–
O=C(Nc1ccccc1C(F)(F)F)c1ncn[nH]1,–,–,?,–,–,–
CC(NC(=O)Cn1ncc2c3ccccc3n(Cc3ccc(F)cc3)c2c1=O)c1ccccc1 (stereo unspecified),·,10.3µM,·,·,?,–
Cc1ccc(S(=O)(=O)Nc2ccc(Br)cc2/C=N/n2cnnc2)cc1,–,29µM,?,–,?,–
CN(N=O)c1ccc(/C=C2\C=Cc3ccccc32)cc1,·,–,·,·,–,·
O=S(=O)(Nc1ccc(N2CCOCC2)cc1)c1c(F)cc(F)cc1Br,–,–,–,–,–,·
N=c1c(C(=O)NC2CCCCC2)cc2c(=O)n3ccccc3nc2n1Cc1ccccc1,–,?,–,–,?,–
N[C@H](C(=O)O)[C@@H]1C[C@@H]1C(=O)O,·,–,·,·,–,–
Cc1ccc(CC(=O)N(Cc2nc(-c3ccc(C)cc3)no2)C(C)C)cc1,·,23µM,·,·,?,–
CCOP(=O)(OCC)c1nc(-c2cccc([N+](=O)[O-])c2)oc1N1CCCCC1,–,21µM,–,–,?,–
O=C(COC(=O)c1ccc([N+](=O)[O-])o1)Nc1ccc(N2CCOCC2)cc1,–,–,?,–,–,–
O=C(OCN1C(=O)c2ccccc2C1=O)c1cccc(S(=O)(=O)N2CCOCC2)c1,–,–,–,–,–,–
CC(=O)N1CCCc2cc(S(=O)(=O)N3CCCC(C(=O)NC(C)C)C3)ccc21 (stereo unspecified),·,?,·,·,–,–
Cc1ccc2c(c1[N+](=O)[O-])C(=O)c1ccccc1C2=O,·,·,·,·,·,–
SMILES,IL1B secr inh,TDP1 cell noCPT,ELG1 repair inh,Giardia kill,DT40 TDP1 CPT,TDP1 inh
CC1CCN(S(=O)(=O)c2ccc3c(c2)N(CC(=O)O)C(=O)CO3)CC1,·,16.4µM,·,·,14.6µM,–
NS(=O)(=O)c1ccc(CNC(=O)Cc2ccccc2[N+](=O)[O-])cc1,–,–,–,–,–,–
O=C(Nc1ccc(N2CCN(C(=O)c3ccccc3)CC2)cc1)c1cccnc1,-58,–,?,–,–,–
Cc1ccc(C)c(NC(=O)CCC(=O)NNS(=O)(=O)c2ccc(Cl)cc2)c1,–,–,–,–,–,–
O=C(CSc1ccc2nnc(-c3ccccn3)n2n1)Nc1ccccc1F,–,?,–,–,–,–
CCN(CC)c1ccc(C2C(C(=O)OC(C)C)C(=O)CC(C)(O)C2C(=O)OC(C)C)cc1 (stereo unspecified),–,13µM,?,–,15µM,–
Cc1ccccc1Cn1c2ccccc2c2cnn(CC(=O)NC(C)CCc3ccccc3)c(=O)c21 (stereo unspecified),·,9.2µM,·,·,9.2µM,–
Cn1c(NC(=O)c2ccccc2F)c(-c2cccs2)c(=O)c2ccccc21,–,–,–,–,?,·
O=c1oc2ccccc2n1CCCOc1ccccc1Cl,·,?,·,·,–,–
CC1(C(=O)NS(=O)(=O)Cc2ccccc2C(F)(F)F)CCN1C(=O)C/C=C/c1ccccc1 (stereo unspecified),–,23µM,·,·,?,·
O=C(c1ccco1)N1CCN(Cc2cc(=O)c(OCc3c(F)cccc3Cl)co2)CC1,–,–,–,–,–,·
CCOC(=O)/C(=N\Nc1ccc(C(C)=O)cc1)c1csc(Nc2ccccc2)n1,–,10µM,?,–,?,–
COc1cc2c(cc1OC)C(c1ccc(N)cc1)=NNC(=O)C2,·,15µM,·,·,21µM,–
CCOC(=O)c1ccc(NC(=S)NCCc2ccc(OC)c(OC)c2)cc1,·,?,?,–,?,–
CCCn1c(SCC(=O)Nc2c(C)cccc2CC)nnc1C(C)C,–,–,–,–,–,–
Cn1c(=O)cc(SCC(=O)NCc2ccc(F)cc2)c2cc(Cl)ccc21,·,13µM,·,·,7.3µM,–
COc1ccc(CN2CC[C@H]3C=CC[C@@H](C(=O)NCCc4ccccc4)[C@H]3C2=O)cc1OC,–,?,·,–,14µM,·
COC(=O)[C@@]12C[C@@H](CC(=O)NCCc3ccccc3OC)C(=O)N(CCc3ccc(OC)c(OC)c3)C1=CCC(C)(C)C2,–,?,·,·,23µM,·
COc1ccc(OC)c(NS(=O)(=O)c2ccc(N3CCCC3=O)cc2)c1,–,0.37µM,?,–,0.52µM,–
CC(Oc1cccc(Cl)c1)C(=O)Nc1ccc(N2CCOCC2)cc1N1CCOCC1 (stereo unspecified),–,13µM,?,–,?,·
O=C(CSc1ccccn1)N/N=C/c1ccccc1[N+](=O)[O-],–,?,?,–,–,–
COc1ccc(NC(=O)Cn2nnc(C(=O)NCc3cccs3)c2N)cc1,–,?,?,–,?,–
c1nc(NCCc2cnc[nH]2)c2cc(-c3ccc4c(c3)OCO4)ccc2n1,·,·,·,·,·,–
COc1ccc(NC(=O)CCN(c2ccc(OC)cc2)S(=O)(=O)c2ccc(C)c(C)c2)cc1,–,?,·,–,?,·
CN(C)c1ccc(-c2ccnc3c2CC(C)(C(=O)Nc2ccccc2)O3)cc1 (stereo unspecified),–,–,·,·,–,·
Cc1cccc(NC(=O)c2cc3c(=O)n(Cc4ccco4)ccc3nc2C)c1,·,?,·,·,?,–
Oc1ccc(C[C@H]2CNC(=S)N2CC2CCCN2C[C@H](Cc2ccc(O)cc2)N2C[C@H](Cc3ccc(O)cc3)N(CC3CCCCC3)C2=S)cc1 (stereo partly specified),–,5.8µM,·,–,7.31µM,·
Cc1ccc2nc(-c3ccccc3)c(Cc3ccsc3)n2c1,–,16µM,·,·,15µM,·

# Source: PubChem BioAssay (National Center for Advancing Translational Sciences (NCATS))
